In PubChem BioAssay AID1259313 (Sanford-Burnham Center for Chemical Genomics, 2017) one finds Tm shift relative to glycine control data, which are given here for 66 compounds.

The campaign covered roughly 340,000 compounds. About 8,500 (2.5%) were called active.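 Rule for the calls: active = melting temperature shift of at least 10% of the positive control shift, at one fixed dose; inactive = the rest.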 The entries come from a sample that favours actives as a whole.

In this assay the test system is Glutamate receptor ionotropic, NMDA 3A (GRIN3A) ligand-binding domain. Kind of assay: NR3A LBD thermal stabilization by compounds – biophysical, differential scanning fluorimetry, uHTS, primary screen (AID 1259313). The conditions noted are these: at 25 µM, active compounds read high, 0% = protein alone, 100% = glycine-bound protein. A general note: Differential scanning fluorimetry follows unfolding on heating by fluorescence.
On to `CCN1CCN(c2nc(Nc3cc(OC)ccc3OC)nc(Nc3cc(OC)ccc3OC)n2)CC1`, for which the Tm shift relative to glycine control is -2.4% (inactive).

With `Cn1c(Cc2cccc3ccccc23)nnc1SCC(=O)N1CCN(c2cccc(Cl)c2)CC1`, the Tm shift relative to glycine control was 5.43% (inactive).

As to `CCc1ccc(Oc2coc3cc(O)ccc3c2=O)cc1`, the Tm shift relative to glycine control was -1.09% (inactive).

Regarding `CC(C(=O)Nc1ccccc1-c1ccccc1)N1CCOCC1` (stereo unspecified), the Tm shift relative to glycine control was -18.3% (inactive).

On to `CC(=O)N(Cc1cccs1)C1CCOC(C)(C)C1` (stereo unspecified), for which the Tm shift relative to glycine control was -1.65% (inactive).

For `Cc1ccc(S(=O)(=O)c2nnn3c2nc(N2CCN(c4ccccn4)CC2)c2ccccc23)cc1`, the Tm shift relative to glycine control was 5.05% (inactive).

Take `COC(=O)C(C)Oc1ccc2c(c1)O/C(=C\c1cccc(Br)c1)C2=O` (stereo unspecified): the Tm shift relative to glycine control is -2.66% (inactive).

As to `CC(C)N(c1ccccc1)c1ncnc(NCCC(=O)O)c1[N+](=O)[O-]`, the Tm shift relative to glycine control was -4.26% (inactive).

As for `O=C(Nc1ccc(C(F)(F)F)cc1)c1cccc(-n2cnnn2)c1`, the Tm shift relative to glycine control is -5.14% (inactive).

As for `CSc1ncccc1C(=O)Nc1ccc2c(c1)OCO2`, the Tm shift relative to glycine control is -2.2% (inactive).

Regarding `COCC(C)n1c(SCC(=O)NC2CCCCC2C)nc2ccccc2c1=O` (stereo unspecified), the Tm shift relative to glycine control is -0.26% (inactive).

For `COc1ccc(N2CCN(C(=O)CNC(=O)c3ccc(C(C)(C)C)cc3)CC2)cc1`, the Tm shift relative to glycine control is 3.46% (inactive).

Consider `Cc1cc(F)ccc1S(=O)(=O)Nc1ncnc2scc(-c3ccc(F)cc3)c12`, for which the Tm shift relative to glycine control is 10.2% (active).

In the case of `O=C1COc2ccc(C(=O)COC(=O)c3ccccc3Cl)cc2N1`, the Tm shift relative to glycine control is 0% (inactive).

For `Cc1ccccc1N(C(=O)Cc1cccs1)C(C(=O)NC1CCCCC1)c1cn(C)nc1C` (stereo unspecified), the Tm shift relative to glycine control was -0.71% (inactive).

`CC(C)(C)NC(=O)NC(=O)COC(=O)C1c2ccccc2Oc2ccccc21`: the Tm shift relative to glycine control was -5.02% (inactive).

In the case of `C=CCc1cccc(/C=N/NC(=O)COc2ccc(-n3cnnn3)cc2)c1O`, the Tm shift relative to glycine control was 24.6% (active).

Regarding `CC(C)C[C@H](NC(=O)N1CCn2c1nc1ccccc12)C(=O)NC1CC1`, the Tm shift relative to glycine control is -0.74% (inactive).

Take `CC(C(=O)c1ccc(-c2ccccc2)cc1)[n+]1cccc(Br)c1` (stereo unspecified): the Tm shift relative to glycine control is -2.4% (inactive).

As for `Cc1cc(C)cc(NC(=O)Cn2cnc3c(nnn3Cc3ccc(F)cc3)c2=O)c1`, the Tm shift relative to glycine control is 3.35% (inactive).

With `COC(C(=O)Nc1ccc(C(C)=O)cc1)c1ccccc1` (stereo unspecified), the Tm shift relative to glycine control is -4.28% (inactive).

For the compound `CNS(=O)(=O)c1ccc(NC(=O)Nc2ccc3c(c2)OCO3)cc1`, the Tm shift relative to glycine control was 11.2% (active).

`CC(=O)c1ccc(NC(=O)CCNS(=O)(=O)c2cc(Br)cnc2N)cc1`: the Tm shift relative to glycine control was -12.8% (inactive).

Regarding `CC(C)(C)c1ccc(SCCc2ccncc2)cc1`, the Tm shift relative to glycine control is 0.08% (inactive).

For `COc1cc2ccccc2cc1C(=O)Nc1ccncc1`, the Tm shift relative to glycine control was -12.5% (inactive).

Regarding `COc1ccc(NC(=O)Cn2nnc(C(=O)NCCc3ccc(OC)c(OC)c3)c2N)cc1`, the Tm shift relative to glycine control was -0.6% (inactive).

For the compound `C=CCC1(C#N)C(=S)NC(C)=C(C(=O)OCC)C1c1ccccc1` (stereo unspecified), the Tm shift relative to glycine control was -1.45% (inactive).

In the case of `O=S(=O)(Nc1ccc(-n2cnnn2)cc1)c1ccc(Cl)cc1`, the Tm shift relative to glycine control was 0.42% (inactive).

`Cc1cccc(NC(=S)N2CCC(O)CC2)c1C`: the Tm shift relative to glycine control was 1.31% (inactive).

On to `O=C(NCCNc1ccc([N+](=O)[O-])cc1)c1cccc2c(Br)cccc12`, for which the Tm shift relative to glycine control was 23.8% (active).

As for `COc1cc(NC(=O)CCNC(=O)Cn2ccc3ccccc3c2=O)cc(OC)c1OC`, the Tm shift relative to glycine control was 1.09% (inactive).

As for `O=C1/C(=C\c2ccc(O)cc2)CCC1CNc1ccc(Cl)cc1` (stereo unspecified), the Tm shift relative to glycine control is 21.3% (active).

For the compound `CCOc1ccccc1NC(=O)Cn1ncc2ccc([N+](=O)[O-])cc21`, the Tm shift relative to glycine control is 1.06% (inactive).

For the compound `Cc1c(C(=O)Nc2ccccc2Cl)oc2ccc(S(=O)(=O)N3CCC4(CC3)OCCO4)cc12`, the Tm shift relative to glycine control is -0.83% (inactive).

For `COCC(C)NC(=O)CSc1nc2nn(-c3ccccc3)c(=O)c-2c2n1CCCCC2` (stereo unspecified), the Tm shift relative to glycine control is -0.39% (inactive).

`Cc1ccc(-n2cc3ccc([N+](=O)[O-])cc3n2)cc1`: the Tm shift relative to glycine control was 13.3% (active).

As for `O=C(CSc1nc(Nc2ccccc2)nc(N2CCOCC2)n1)Nc1cc(Cl)ccc1O`, the Tm shift relative to glycine control was 32.6% (active).

As to `CNC(=S)N1CCC(NC(=O)C(Cc2ccc(F)cc2)NC(C)=O)CC1` (stereo unspecified), the Tm shift relative to glycine control was -1.22% (inactive).

In the case of `Cc1c(-c2ccccc2)n[nH]c1C(=O)N=Nc1c(O)[nH]c2ccccc12`, the Tm shift relative to glycine control is 13.9% (active).

Turning to `COc1ccc(NC(=O)Nc2ccc3nsnc3c2)cc1`, the Tm shift relative to glycine control is 33.6% (active).

Consider `Cc1cc(C)c(C(=O)CSc2nc(C)cc(=O)[nH]2)c(C)c1`, for which the Tm shift relative to glycine control was -3.2% (inactive).

For the compound `Cc1cc(C)c(OCC(=O)N(Cc2cccs2)C2CCS(=O)(=O)C2)c(C)c1` (stereo unspecified), the Tm shift relative to glycine control was -2.05% (inactive).

Turning to `COc1ccc(NC(=O)/C(N=Nc2cccc(S(=O)(=O)Nc3ccc(SC(F)F)cc3)c2)=C(\C)O)cc1`, the Tm shift relative to glycine control is 28% (active).

On to `O=S(=O)(c1cccc(Cn2nnc(-c3ccc(F)cc3)n2)c1)N1CCOCC1`, for which the Tm shift relative to glycine control is 0.18% (inactive).

With `N#Cc1ccccc1NC(=O)c1cccc(COc2ccc(Cl)cc2Cl)c1`, the Tm shift relative to glycine control is 7.12% (inactive).

As to `Cc1ccc(-c2cccc([C@H]3[C@@H]4C=CC[C@@H](C)[C@@H]4C(=O)N3Cc3ccccc3)c2)cc1`, the Tm shift relative to glycine control is 15.4% (active).

On to `O=C(NCc1ccccn1)C1CCN(S(=O)(=O)c2ccc(Br)cc2)CC1`, for which the Tm shift relative to glycine control is -1.11% (inactive).

Regarding `CCOc1cc(-c2noc(CCCC(=O)NC3CCCCC3)n2)ccc1OC`, the Tm shift relative to glycine control is -2.03% (inactive).

In the case of `CCOc1cc(-c2cc(-c3ccc(NC(C)=O)cc3)nc(N)c2C#N)ccc1O`, the Tm shift relative to glycine control was -13.2% (inactive).

Regarding `COc1ccc(NC(=O)CN2C(=O)CSc3ccc(S(=O)(=O)N4CCC(C)CC4)cc32)cc1`, the Tm shift relative to glycine control was -2.6% (inactive).

In the case of `CC(=O)NS(=O)(=O)c1ccc(NC(=O)/C=C/c2ccccc2Cl)cc1`, the Tm shift relative to glycine control is -4.31% (inactive).

As to `O=C(Nc1ccc2ccccc2c1)Nc1ccc2snnc2c1`, the Tm shift relative to glycine control is 157% (active).

In the case of `CC1=C(C)CC(C(=O)NC(C)CCc2ccccc2)C(C(=O)O)C1` (stereo unspecified), the Tm shift relative to glycine control was -2.66% (inactive).

In the case of `COc1ccc(Br)cc1CN(C)C(=O)C1CC(=O)N(C2CCCC2)C1` (stereo unspecified), the Tm shift relative to glycine control was -0.58% (inactive).

For `O=C(O)/C=C/c1ccc(OCCCF)cc1`, the Tm shift relative to glycine control was -1.35% (inactive).

On to `O=[N+]([O-])c1cc(C(F)(F)F)ccc1NCCc1ccncc1`, for which the Tm shift relative to glycine control is 0.61% (inactive).

With `Cc1ccc(S(=O)(=O)N2CCCCC2)cc1NC(=O)c1cccnc1`, the Tm shift relative to glycine control is -0.36% (inactive).

Consider `Cc1ccc(C(=O)Nc2nc3ccc(Cl)cc3s2)o1`, for which the Tm shift relative to glycine control was 11.1% (active).

Turning to `Cc1ccc(-c2csc(-c3c[nH]c4ccccc34)n2)cc1`, the Tm shift relative to glycine control is 25.6% (active).

`CCNC(=S)Nc1ccc(OC(F)(F)F)cc1`: the Tm shift relative to glycine control is -1.13% (inactive).

For `CCCCC/C=C/C1=CC(=O)C[C@H](c2ccc(Cl)cc2)C1`, the Tm shift relative to glycine control was -2.27% (inactive).

With `Cc1onc(-c2c(F)cccc2Cl)c1C(=O)Nc1cccc(S(=O)(=O)N2CCCCC2)c1`, the Tm shift relative to glycine control is -2.74% (inactive).

Turning to `O=C(COc1ccc2ccccc2c1)N1CCN(C(=O)c2cccs2)CC1`, the Tm shift relative to glycine control is 0.47% (inactive).

In the case of `CC(=O)C(CC(=O)N1CCCC1)C(=O)Nc1ccc(Cl)cc1` (stereo unspecified), the Tm shift relative to glycine control is -1.13% (inactive).

As for `COc1cc(-c2c(-c3ccc4c(c3)OCO4)noc2C)ccc1F`, the Tm shift relative to glycine control is -2.27% (inactive).

For the compound `COc1ccc(CCNC(=O)NS(=O)(=O)c2ccc(C)cc2)cc1OC`, the Tm shift relative to glycine control is -2.28% (inactive).
